# System: RIVA
# Test: growth inhibition by drug plus 177Lu-lilotomab satetraxetan (1 - RLU/untreated control) (fraction); higher = stronger inhibition
# Details: 177Lu-lilotomab satetraxetan 0.5 ug/ml
# Protocol: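 RIVA (RI-1) ABC-DLBCL cells were pretreated or not for 18 h with 0.5 ug/ml 177Lu-lilotomab satetraxetan (600 MBq/mg), washed and seeded (3000 cells/well) on 384-well plates pre-printed with the Selleck Cambridge Cancer Compound library. Viability was read by RealTime-Glo luminescence on days 3-6 after seeding. Effect = 1 - RLU/mean RLU of the 48 untreated no-drug control wells per plate; Bliss score = (M-E)/(1-Fa).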
SMILES,"growth inhibition by drug plus 177Lu-lilotomab satetraxetan (10 nM, time (day): 3)","growth inhibition by drug plus 177Lu-lilotomab satetraxetan (10 nM, time (day): 4)","growth inhibition by drug plus 177Lu-lilotomab satetraxetan (10 nM, time (day): 5)","growth inhibition by drug plus 177Lu-lilotomab satetraxetan (10 nM, time (day): 6)","growth inhibition by drug plus 177Lu-lilotomab satetraxetan (100 nM, time (day): 3)","growth inhibition by drug plus 177Lu-lilotomab satetraxetan (100 nM, time (day): 4)","growth inhibition by drug plus 177Lu-lilotomab satetraxetan (100 nM, time (day): 5)","growth inhibition by drug plus 177Lu-lilotomab satetraxetan (100 nM, time (day): 6)"
CCn1c(-c2nonc2N)nc2cnc(Oc3cccc(NC(=O)c4ccc(OCCN5CCOCC5)cc4)c3)cc21,0.46,0.522,0.558,0.578,0.439,0.515,0.547,0.569
Cc1[nH]c(/C=C2\C(=O)Nc3ccc(S(=O)(=O)N(C)c4cccc(Cl)c4)cc32)c(C)c1C(=O)N1CCN(C)CC1,0.489,0.536,0.543,0.552,0.412,0.518,0.528,0.523
CO[C@@H](C(=O)N1Cc2[nH]nc(NC(=O)c3ccc(N4CCN(C)CC4)cc3)c2C1)c1ccccc1,0.555,0.594,0.603,0.604,0.514,0.615,0.685,0.776
CS(=O)(=O)c1ccc(C(=O)Nc2ccc(Cl)c(-c3ccccn3)c2)c(Cl)c1 [Vismodegib (GDC-0449)],0.631,0.647,0.682,0.672,0.538,0.568,0.591,0.608
O=c1[nH]cc(F)c(=O)[nH]1 [Adrucil (Fluorouracil)],0.421,0.521,0.54,0.555,0.398,0.483,0.493,0.512

# From the supplement of paper PMC6897291
